# From paper PMC4336329 (PLoS ONE, 2015)
# About 14,000 (4.5%) of roughly 310,000 compounds showed an effect of 50% or more. Effects have a minus sign here. The entries come from a sample that favours strong results as a whole.
# Biological target: human ether-à-go-go-related gene (hERG) potassium channel (human, UniProt Q12809)
# Test: primary screen, population patch clamp on CHO cells stably expressing hERG; higher = less effect of the substance
# 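Also: peak tail current of the secondary pulse compared with the same well before compound.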
# human ether-à-go-go-related gene (hERG) potassium channel, sequence (Q12809 whole entry, looked up): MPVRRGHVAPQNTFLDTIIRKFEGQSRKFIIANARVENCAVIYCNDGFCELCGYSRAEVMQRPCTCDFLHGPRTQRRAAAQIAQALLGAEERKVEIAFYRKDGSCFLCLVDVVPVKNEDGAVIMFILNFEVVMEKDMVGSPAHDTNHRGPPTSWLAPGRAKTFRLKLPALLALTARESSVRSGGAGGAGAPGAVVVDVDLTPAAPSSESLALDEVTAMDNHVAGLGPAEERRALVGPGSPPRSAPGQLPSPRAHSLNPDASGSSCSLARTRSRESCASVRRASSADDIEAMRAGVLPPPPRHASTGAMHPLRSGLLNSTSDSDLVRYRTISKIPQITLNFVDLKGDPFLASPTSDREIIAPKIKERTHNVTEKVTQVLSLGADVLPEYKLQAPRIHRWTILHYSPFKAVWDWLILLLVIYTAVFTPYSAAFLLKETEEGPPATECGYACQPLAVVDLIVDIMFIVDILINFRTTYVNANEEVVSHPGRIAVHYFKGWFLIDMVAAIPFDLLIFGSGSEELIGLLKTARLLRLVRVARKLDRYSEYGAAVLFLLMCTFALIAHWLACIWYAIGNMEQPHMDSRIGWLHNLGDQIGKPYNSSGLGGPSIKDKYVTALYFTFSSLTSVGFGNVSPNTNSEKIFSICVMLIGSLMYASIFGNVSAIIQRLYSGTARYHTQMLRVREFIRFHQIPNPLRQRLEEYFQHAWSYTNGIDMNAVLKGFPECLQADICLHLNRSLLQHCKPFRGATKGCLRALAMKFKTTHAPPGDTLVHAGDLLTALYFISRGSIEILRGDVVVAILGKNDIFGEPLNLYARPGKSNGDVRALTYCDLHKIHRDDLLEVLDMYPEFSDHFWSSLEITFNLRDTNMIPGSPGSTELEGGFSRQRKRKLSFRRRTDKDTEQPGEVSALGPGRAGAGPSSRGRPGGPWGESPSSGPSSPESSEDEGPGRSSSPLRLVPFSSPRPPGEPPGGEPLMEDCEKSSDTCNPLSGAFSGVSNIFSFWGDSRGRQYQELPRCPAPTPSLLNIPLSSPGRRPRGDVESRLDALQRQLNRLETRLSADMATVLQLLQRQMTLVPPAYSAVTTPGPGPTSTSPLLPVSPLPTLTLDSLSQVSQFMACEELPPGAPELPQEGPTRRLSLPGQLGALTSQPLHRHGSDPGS
row,SMILES,"hERG current change (%, negative = inhibition) at 10uM [%]"
1,O=C(NCC1CCCN(C(=O)c2cccc(C(F)(F)F)c2)C1)c1ccc(F)cc1 (centres unmarked),-8.13
2,Cc1ccc(S(=O)(=O)N2CCC(CN3C(=O)c4cccc5cccc(c45)C3=O)CC2)cc1,11.3
3,CCOC(=O)c1cnc2ccc(OCC)cc2c1NCCN1CCOCC1.Cl,-67.9
4,C=CCN1CCN(C(=O)CCCc2ccccc2)CC1,26.1
5,COc1ccccc1CN(C)C(=O)C(c1ccccc1)c1ccccc1,-2.32
6,O=C(COC(=O)c1ccccc1C(=O)N1CCN(c2ccc(F)cc2)CC1)NCc1ccccc1,-73.6
7,Cc1nn(-c2nc3ccccc3s2)c(N)c1Sc1ccc(F)cc1,7.4
8,O=C(CN1CCN(c2ccc(Cl)cc2)CC1)NCc1ccccc1,-51.3
9,CC1CCCN(CCOCCSc2ccccc2)C1.O=C(O)C(=O)O (centres unmarked),-34.5
10,O=C(NC(=S)Nc1ccc(Oc2ccc(Cl)cc2)cc1)c1ccccc1,10.7
11,CCN(CC)CC(=O)Nc1ccc(C)cc1C(=O)c1ccccc1,-19.5
12,CC(=O)n1cc([C@@H]2C=C(C(=O)N3CCN(C)CC3)O[C@H](OCc3ccc(CO)cc3)C2)c2ccccc21,-41.7
13,CCCCc1ccc(N2C(=NC(=O)C3CCCO3)SC3CS(=O)(=O)CC32)cc1 (centres unmarked),-56.5
14,Cc1ccc(C(=O)N/C(=C\c2cn(S(=O)(=O)N(C)C)c3ccccc23)C(=O)NCCCn2ccnc2)cc1,-28.6
15,Cn1cc(CN2CCC(n3nccc3NC(=O)CCCc3ccccc3)CC2)cn1,5.95
16,COc1ccccc1NC(=O)c1ccc(NC(=O)CN2CCCC2)cc1,-34.2
17,O=S(=O)(NCCC(c1ccc(F)cc1)c1ccco1)c1ccccc1 (centres unmarked),-7.77
18,CCNC(=O)N1CCN(C(=O)NCC)CC1,15.7
19,Clc1ccc(CSc2ccc(-c3ccccn3)nn2)cc1,-2.04
20,CN(CCOc1ccc(Cl)cc1)CC(=O)Nc1ccc(OC(F)(F)F)cc1,8.27
21,O=C1CCCC2=C1C(c1ccccc1)n1c(s/c(=C/c3cccc(F)c3)c1=O)=N2 (centres unmarked),16
22,COc1ccc(C2c3ccc4ccccc4c3Oc3ncn(CCO)c(=N)c32)cc1OC (centres unmarked),-45.7

row,SMILES,"hERG current change (%, negative = inhibition) at 10uM [%]"
1,COc1ccc(N2CCN(C(=O)c3cc(C4CC4)nn3-c3ccccc3)CC2)cc1,-44.4
2,CCCS(=O)(=O)N1CCC(C(=O)NCCN2CCCC2)CC1,-7.65
3,CC(NC(=O)COC(=O)c1cn(-c2ccccc2)nc1-c1cccs1)c1ccccc1 (centres unmarked),0.115
4,COC(=O)c1sc(SC)c2c1CC(C)(C)C/C2=N/O,10.6
5,COc1ccc(N2CCN(C(=O)CCC(=O)N3CCOc4ccc(C)cc43)CC2)cc1,-42.7
6,CCCN(CC1CC1)C(=O)COC(=O)c1oc2c(F)cccc2c1C,-52.8
7,COC(=O)/C=C1\C(=O)N(c2nc3ccc(OC)cc3s2)C(=S)N1c1ccc(F)cc1,-7.23
8,CCN(CC(=O)NCCc1ccc(S(N)(=O)=O)cc1)Cc1nc2ccccc2c(=O)[nH]1,17.9
9,COc1ccc(C(=O)C(Sc2nnc(C)c(=O)[nH]2)c2ccc(OC)cc2)cc1 (centres unmarked),-12.3
10,CC(C)CC(=O)NC(=S)N1CCN(c2ccc([N+](=O)[O-])cc2Cl)CC1,-30.9
11,CCN(CC1CCCN(CCc2cccc(OC)c2)C1)C(=O)c1ccoc1C (centres unmarked),-62.8
12,CCOC(=O)c1cc(-c2ccccc2)sc1N,0.819
13,COc1cccc(CN2CCCCC2c2cccnc2)c1 (centres unmarked),3.01
14,COc1ccc(C)cc1S(=O)(=O)N1CCN(S(=O)(=O)c2cc(C(=O)O)ccc2C)CC1,3.86
15,CCN(CC1CCCN(CCc2cccc(OC)c2)C1)C(=O)c1ccoc1 (centres unmarked),-70.7
16,N#CC1(N2CCN(C(=O)c3ccccc3)CC2)CCCCC1,30.1
17,CN(CC(=O)Nc1cccc(F)c1)C(=O)Cc1n[nH]c(=O)c2ccccc12,5.31
18,COc1ccc(C2=NS(=O)(=O)N(C)C(C(=O)N3CCOCC3)=C2)cc1OC,-2.16
19,O=C(Nc1ccc(Cl)cc1C(F)(F)F)C(Sc1cccc[n+]1[O-])c1ccccc1 (centres unmarked),-81.3
20,O=C(OC(c1ccccc1)c1nccc2ccccc12)c1cccc([N+](=O)[O-])c1 (centres unmarked),8.01
21,Cc1cn2c(=O)c(C(=O)N3CCN(c4ccccc4Cl)CC3)cnc2s1,-62.8
22,Cc1nn(C)c(C)c1CCC(=O)NC1CC(C)(C)Cc2c1cnn2-c1ccccc1 (centres unmarked),-28.1

row,SMILES,"hERG current change (%, negative = inhibition) at 10uM [%]"
1,CCOc1cc(CN2CCCCCC2)ccc1OC,-3.28
2,Cc1ccccc1NC(=O)COc1coc(CN2CCN(Cc3ccccc3)CC2)cc1=O,-53.3
3,O=C(c1sc2ccccc2c1Cl)N1CCN(c2ncccn2)CC1,-9.78
4,O=C(C1CCN(c2ncnc3c2nc2n3CCCCC2)CC1)N1CCN(c2cccc(Cl)c2)CC1,-36.7
5,CCOC(=O)/C(C#N)=C/C=C1\C=Cc2ccccc2N1CC,7.18
6,O=C(COc1cc(Cl)ccc1Cl)Nc1ccc2[nH]c(=O)[nH]c2c1,12.8
7,COc1ccc(C(=O)C2CCCN(S(=O)(=O)N(C)C)C2)c(C)c1 (centres unmarked),0.683
8,CCn1nc(C(=O)NNC(=O)COc2ccccc2C)c2ccccc2c1=O,-16
9,CCN(CC)C1CCN(C(=O)c2cc(COc3ccc(F)cc3Cl)on2)C1 (centres unmarked),-70
10,Cc1ccc2nc(N3CCN(C(=O)c4cccs4)CC3)c(C#N)cc2c1,-76.9
11,O=C(NCCc1c[nH]c2ccccc12)/C(=C\c1ccco1)NC(=O)c1ccco1,-21.3
12,O=C(Nc1ccc(Br)cc1)c1cnccn1,-2.9
13,O=C(Nc1cccc(Cl)c1)NC1CC2CCC1C2 (centres unmarked),9.69
14,COc1ccc(-c2csc(N(CCCN(C)C)C(=O)c3ccc(Br)cc3)n2)cc1.O=C(O)C(=O)O,-44
15,CN(C(=O)COC(=O)c1ccc2c(=O)n3c(nc2c1)CCC3)C1CCS(=O)(=O)C1 (centres unmarked),10.5
16,CC(OC(=O)c1cccs1)C(=O)NC1CC1 (centres unmarked),-5.98
17,O=C(Nc1ccccc1)N1CCN(CCc2ccccc2)CC1,-14.5
18,COc1ccc(NC(=O)C2CCCN(S(=O)(=O)c3ccc4[nH]c(=O)ccc4c3)C2)cc1 (centres unmarked),9.08
19,CCOc1ccccc1C(=O)Nc1nnc(C(C)C)s1,-1.92
20,CCOC(=O)C1=C(CN2CCN(C(=O)c3ccco3)CC2)NC(=O)NC1c1ccc(F)cc1 (centres unmarked),-62.9
21,CCCC(O)(CCN1CCOCC1)c1ccc(Br)cc1.Cl (centres unmarked),-20.7
22,C=CCC1(CC=C)CCCN1C(=O)C1CCC(=O)N(CCc2ccc(OC)cc2)C1 (centres unmarked),-18.6

row,SMILES,"hERG current change (%, negative = inhibition) at 10uM [%]"
1,N=c1c(C(=O)NC2CCCC2)cc2c(=O)n3ccccc3nc2n1CCN1CCOCC1,-91.9
2,COc1ccc([N+](=O)[O-])cc1C(=O)C(=O)c1ccccc1,8.56
3,CS(=O)(=O)N(CC(=O)N1CCOCC1)c1cccc([N+](=O)[O-])c1,6.28
4,C[C@]12CC[C@@H]3c4ccc(O)cc4C(=O)C[C@H]3[C@@H]1CC[C@@H]2O,-52.7
5,Cn1cc(CN2CCC(C(O)c3cccs3)CC2)c(-c2cccc(Cl)c2)n1 (centres unmarked),-57
6,COc1ccc(CN2CCN(C(C)C)C(CCO)C2)cc1Cn1cccn1 (centres unmarked),8.43
7,O=C(CCS(=O)(=O)c1ccc2c(c1)NC(=O)CS2)NCCc1ccccc1,8.31
8,C[C@@H](NC(=O)c1nc[nH]c1C(=O)NCc1ccc(CNC(=O)OC(C)(C)C)cc1)c1ccccc1,6.47
9,Cc1cccc(C(=O)N2CCC(N3CCC(C(=O)N4CCOCC4)CC3)CC2)c1,-9.81
10,Cc1c(OCC(F)(F)F)ccnc1CSc1nc2ccccc2[nH]1,20.6
11,COc1ccc(C(=O)C2CCCN(Cc3ccc4c(c3)OCCO4)C2)cc1F (centres unmarked),-74.7
12,CCOC(=O)Nc1ccc2c(c1)N(C(=O)OC)c1ccccc1CC2,-2.44
13,COc1c(C)cc(C(=O)C2CCCN(S(=O)(=O)N(C)C)C2)cc1C (centres unmarked),-66.5
14,Fc1cnc(N2CCOCC2)nc1N1CCc2ccccc21,-19.5
15,Oc1ccc(/C=N/Nc2nc(N3CCCC3)nc(N3CCCC3)n2)cc1O,2.71
16,Cc1ccnc(NC(=O)Nc2cccc(F)c2)c1,-4.23
17,O=[N+]([O-])c1ccc(N2CCN(C(=S)Nc3ccccc3)CC2)cc1,-4.16
18,COc1ccc(OC)c(NC(=O)CCc2nnc3ccc(NCc4ccco4)nn23)c1,-15.2
19,CCOC(=O)CC1C(=O)NCCN1C(=O)Nc1ccc(Cl)cc1 (centres unmarked),2.37
20,COc1ccc(CCN2C(=O)c3ccccc3NC2c2cc(Cl)c(O)c(OC)c2)cc1 (centres unmarked),-4.85
